According to PubChem BioAssay:
Where “and” joins values, the source holds several entries; their conditions need not be identical. Equal entries are not always repeated. Calls of active or inactive are those of the source. Rule as the data show it: active = inhibition above about 80%; inactive = the rest.

Experiment: growth inhibition, single agents and combos, LFS_MB_1R, cell-based, cisplatin or BGB combos, synergistic combos for chromothripsis tumors (AID 1671452)
Conditions: LFS_MB_1R medulloblastoma cells, measured here: combination with cisplatin, at 0.5 µM, stronger effect = higher value
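Also: cells exposed for 96 hours before readout.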

SMILES	inhibition
Cc1c(N)nc(C(CC(N)=O)NCC(N)C(N)=O)nc1C(=O)NC(C(=O)NC(C)C(O)C(C)C(=O)NC(C(=O)NCCc1nc(-c2nc(C(=O)NCCC[S+](C)C)cs2)cs1)C(C)O)C(O[C@@H]1O[C@@H](CO)[C@@H](O)[C@H](O)[C@@H]1O[C@H]1O[C@H](CO)[C@@H](O)[C@H](OC(N)=O)[C@@H]1O)c1cnc[nH]1 (some centres undefined)	19.1% and 22.6%
O=c1[nH]c(=O)n(C2OC(CO)C(O)C2O)cc1F (centres undefined)	-2.35%
O=P(O)(NCCCl)NCCCl	-71.6%
CC1(C)C(C(=O)Nc2ccc(S(=O)(=O)c3ccc(NC(=O)C4C(C)(C)C4(C)C)cc3)cc2)C1(C)C	-46.1%
CCC1(O)C(=O)OCc2c1cc1n(c2=O)Cc2cc3ccccc3nc2-1 (centres undefined)	67.3% and 77.9%
NC(Cc1ccc(N(CCCl)CCCl)cc1)C(=O)O (centres undefined)	-42.9%
COc1cc([C@@H]2c3cc4c(cc3[C@H](O)[C@H]3COC(=O)[C@H]23)OCO4)cc(OC)c1O	-26.6% and 18%
COc1cc(C2c3cc4c(cc3C(O)C3COC(=O)C23)OCO4)cc(OC)c1OC (centres undefined)	54.6%

Same assay, conditions: LFS_MB_1R medulloblastoma cells, measured here: combination with cisplatin, at 5 µM, stronger effect = higher value

SMILES	inhibition
Cc1c(N)nc(C(CC(N)=O)NCC(N)C(N)=O)nc1C(=O)NC(C(=O)NC(C)C(O)C(C)C(=O)NC(C(=O)NCCc1nc(-c2nc(C(=O)NCCC[S+](C)C)cs2)cs1)C(C)O)C(O[C@@H]1O[C@@H](CO)[C@@H](O)[C@H](O)[C@@H]1O[C@H]1O[C@H](CO)[C@@H](O)[C@H](OC(N)=O)[C@@H]1O)c1cnc[nH]1 (some centres undefined)	2.08% and 20.3%
O=c1[nH]c(=O)n(C2OC(CO)C(O)C2O)cc1F (centres undefined)	44.8%
O=P(O)(NCCCl)NCCCl	-97.5%
CC1(C)C(C(=O)Nc2ccc(S(=O)(=O)c3ccc(NC(=O)C4C(C)(C)C4(C)C)cc3)cc2)C1(C)C	-61.4%
CCC1(O)C(=O)OCc2c1cc1n(c2=O)Cc2cc3ccccc3nc2-1 (centres undefined)	84.7% and 77.9%
NC(Cc1ccc(N(CCCl)CCCl)cc1)C(=O)O (centres undefined)	34.7%
COc1cc([C@@H]2c3cc4c(cc3[C@H](O)[C@H]3COC(=O)[C@H]23)OCO4)cc(OC)c1O	44.6% and 52.8%
COc1cc(C2c3cc4c(cc3C(O)C3COC(=O)C23)OCO4)cc(OC)c1OC (centres undefined)	60.9%

Experiment: growth inhibition, single agents and combos, HTB85, cell-based, BGB or cisplatin IC20 combos, synergistic combos for chromothripsis tumors (AID 1671453);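 also: 0% = vehicle DMSO and 100% = high DMSO killing control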
Conditions: HTB85 osteosarcoma cells, drug combinations, at 0.5 µM, stronger effect = higher value

SMILES	inhibition
Cc1c(N)nc(C(CC(N)=O)NCC(N)C(N)=O)nc1C(=O)NC(C(=O)NC(C)C(O)C(C)C(=O)NC(C(=O)NCCc1nc(-c2nc(C(=O)NCCC[S+](C)C)cs2)cs1)C(C)O)C(O[C@@H]1O[C@@H](CO)[C@@H](O)[C@H](O)[C@@H]1O[C@H]1O[C@H](CO)[C@@H](O)[C@H](OC(N)=O)[C@@H]1O)c1cnc[nH]1 (some centres undefined)	23% (inactive) and 30.3% (inactive)
O=c1[nH]c(=O)n(C2OC(CO)C(O)C2O)cc1F (centres undefined)	22% (inactive)
O=P(O)(NCCCl)NCCCl	-29.6% (inactive)
CC1(C)C(C(=O)Nc2ccc(S(=O)(=O)c3ccc(NC(=O)C4C(C)(C)C4(C)C)cc3)cc2)C1(C)C	-37.5% (inactive)
CCC1(O)C(=O)OCc2c1cc1n(c2=O)Cc2cc3ccccc3nc2-1 (centres undefined)	87% (active) and 98.3% (active)
NC(Cc1ccc(N(CCCl)CCCl)cc1)C(=O)O (centres undefined)	5.83% (inactive)
COc1cc([C@@H]2c3cc4c(cc3[C@H](O)[C@H]3COC(=O)[C@H]23)OCO4)cc(OC)c1O	70% (inactive) and 60.4% (inactive)
COc1cc(C2c3cc4c(cc3C(O)C3COC(=O)C23)OCO4)cc(OC)c1OC (centres undefined)	72.2% (inactive)
